Assay [1] is described as follows: Viability qHTS for spleen associated tyrosine kinase inhibitor (SYKi) naive MV4-11 cells (AID 1963823). Further: nearly all actives have a fitted effect of over 40% in size. In a few lines:
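Seeding of 500 SYKi-naive MV4-11 cells per well onto pre-dispensed compounds preceded a 72 hr incubation at 37 C. Luminescent CellTiter-Glo signal, read after 10 min at room temperature, reflected viable cells.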
A general note: Quantitative high-throughput screening tests each substance at several concentrations.

A short description of assay [2]: Viability qHTS for spleen associated tyrosine kinase inhibitor (SYKi) drug resistant MV4-11 cells (AID 1963824). Further: nearly all actives have a fitted effect of over 35% in size. In a few lines:
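CellTiter-Glo luminescence, read 10 min after reagent addition, reports viability after a 72 hr compound exposure. Cells are an MV4-11 line made resistant to SYK inhibition, seeded at 500 per well onto compound-containing plates.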

Assay [3] is described as follows: Cellular viability qHTS for adrenocortical cancer (ACC) cell line SW-13 (AID 1963989). Further: nearly all actives have a fitted effect of over 65% in size.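 On activity (max response): cells grown in serum-free medium with ITS supplement; on the % scale 0 is the no-effect control and ±100 the full control effect.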 The note with it: SW-13 ACC cells viability, CellTiter-Glo, 48 h; activity (max response): hits give low values. In a few lines: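 Here, serum-free SW-13 cultures were dosed up to 46 uM. Following 48 h, ATP-dependent luminescence (CellTiter-Glo) reported viable cells, and logistic modeling produced IC50 values.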

A short description of assay [4]: Cellular viability qHTS for adrenocortical cancer (ACC) cell line NCI-H295R (AID 1963990). Further: nearly all actives have a fitted effect of over 60% in size. In outline:
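Viability of NCI-H295R after 48 h of treatment (final up to 46 uM) measured through cellular ATP luminescence.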

Several values for one entry are separate records, joined by “and”; a condition that tells them apart may be missing. Equal values may be shown once. Results filed as inconclusive are left out. A number with no mark means an inactive call. Activity calls are given as the source filed them. The call rests on the fitted dose curve; in most records, active means well fitted curve in the direction sought with a large enough effect; inconclusive means small, poorly fitted or top-dose-only effect, or another doubt; inactive means no such curve, though single readings can be large; an effect the other way counts as inactive or inconclusive.
Potency means the concentration at half of the fitted maximal effect.

On to `O=C(Nc1ccnc(NC(=O)C2CC2)c1)c1c(Cl)cccc1Cl`, for which the Potency in assay [1] is 5.17 µM (active); in assay [2] it was 4.68 µM (active); in assay [3] it was 15.8 µM (active); in assay [4] it was 11.2 µM (active).
As for `NC(=O)c1ncn([C@@H]2O[C@H](CO)[C@@H](O)[C@H]2O)c1O`, the Potency entry in assay [1], in assay [2] and in assay [4] was “inactive” throughout. Moreover, the activity (max response) in assay [3] was 14.2% and 14.7% and 8.98%.
Take `O=C(O)CNC(=O)c1nc(Cl)c2ccccc2c1O`: the Potency result in assay [1], in assay [2] and in assay [4] was “inactive” throughout. Further, the activity (max response) in assay [3] was 8.31%.
For `C[C@@H]1O[C@@H](OC[C@H]2O[C@@H](Oc3c(-c4ccc(O)c(O)c4)oc4cc(O)cc(O)c4c3=O)[C@H](O)[C@@H](O)[C@@H]2O)[C@H](O)[C@H](O)[C@H]1O`, the Potency entry in assay [1], in assay [2] and in assay [4] was “inactive” throughout. Further, the activity (max response) in assay [3] was 16.6%.
Take `COC(=O)CCc1ccc(OCC(O)CNC(C)C)cc1` (centres undefined): the Potency result in assay [1], in assay [2] and in assay [4] was “inactive” each time. For the same compound, in assay [3], the activity (max response) was -6.6%.
For `Fc1ccc(-c2csc3ncnc(NCc4ccc5c(c4)OCO5)c23)cc1`, the Potency is 1.66 µM (active) in assay [1], 1.66 µM (active) in assay [2], 15.8 µM (active) in assay [3] and 25.1 µM (active) in assay [4].
Turning to `Nc1ccc(O)c([N+](=O)[O-])c1`, the Potency entry in assay [1] and in assay [4] was “inactive” each time. Also, the Potency in assay [2] was 0.0611 µM (active). Also, in assay [3], the activity (max response) was 0.787%.
On to `CO[C@@H](C)Cn1c(=O)n(C)c2cnc3ccc(-c4cncc(C(C)(C)O)c4)cc3c21`, for which the Potency in assay [1] is 0.082 µM (active); in assay [2] it was 0.332 µM (active); in assay [3], 3.55 µM (active); in assay [4], 0.891 µM (active).
Consider `O=C(NCc1cccc(O)c1)Nc1nc(-c2ccncc2)cs1`, for which the Potency in assay [1] was 10.3 µM (active); in assay [2] it was 16.4 µM (active). The activity (max response) in assay [3] was -22.1%. Also, the Potency entry in assay [4] is “inactive”.
On to `Cc1ccc(C(=O)C(=O)O)cc1C`, for which the Potency result in assay [1], in assay [2] and in assay [4] was “inactive” in each case. The activity (max response) in assay [3] is 1.9%.
In the case of `OCC(CO)N[C@H]1C[C@](O)(CO)[C@@H](O)[C@H](O)[C@H]1O`, the Potency entry in assay [1], in assay [2] and in assay [4] was “inactive” each time. In assay [3], the activity (max response) was 4.01%.
Take `CC1=C(C(=O)O)N2C(=O)[C@@H](NC(=O)[C@H](N)c3ccc(O)cc3)[C@H]2SC1`: the Potency result in assay [1], in assay [2] and in assay [4] was “inactive” in each case. Moreover, the activity (max response) in assay [3] is 8.09%.
On to `COc1cc(C=C2CCC/C(=C\c3ccc(O)c(OC)c3)C2=O)ccc1O`, for which the Potency was 3.76 µM (active) in assay [1], 3.35 µM (active) in assay [2], 4.61 µM (active) in assay [3] and 7.31 µM (active) in assay [4].
On to `[2H]C([2H])([2H])C(O)([C@@H](C)/C=C/[C@@H](C)[C@H]1CC[C@H]2/C(=C/C=C3C[C@@H](O)C[C@H](O)C3)CCC[C@]12C)C([2H])([2H])[2H]`, for which the Potency is 0.0105 µM (active) in assay [1] and 0.468 µM (active) in assay [2]. In addition, in assay [3], the activity (max response) was -26.6%. Also, the Potency entry in assay [4] was “inactive”.
In the case of `c1cn2cc(-c3ccc4cn[nH]c4c3)nc(Nc3ccc(N4CCOCC4)cc3)c2n1`, the Potency in assay [1] was 0.651 µM (active); in assay [2] it was 820 nM (active) and 1.32 µM (active). In addition, in assay [3], the activity (max response) was 2.68%. Further, the Potency result in assay [4] is “inactive”.
As to `CC(C)N(CCC(=O)c1ccc2ccccc2c1)Cc1ccccc1`, the Potency is 2.35 µM (active) in assay [1]; 2.95 µM (active) and 1.84 µM (active) in assay [2]; 14.1 µM (active) in assay [4]. Besides, the activity (max response) in assay [3] is -18.6%.

The record behind these values is PubChem BioAssay (NCATS).
